Results published in paper PMC7826789 (International Journal of Molecular Sciences, 2021).

Assays:
Conditions in all cases: Compound Concentration (nM):1000
TNK1 = system: TNK1
TNK2 = system: TNK2
TNNI3K = system: TNNI3K
TRKA = system: T1, TRKA
T1 construct: gene NTRK1

TRKB = system: T2, TRKB
T2 construct: gene NTRK2

TRKC = system: T3, TRKC
T3 construct: gene NTRK3

TRPM6 = system: TRPM6
TSSK1B = system: TSSK1B
TSSK3 = system: TSSK3
TTK = system: TTK
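Further: KINOMEscan scanMAX binding as percent activity remaining versus control; lower means stronger binding.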

| SMILES | Percent Control (TNK1) | Percent Control (TNK2) | Percent Control (TNNI3K) | Percent Control (TRKA) | Percent Control (TRKB) | Percent Control (TRKC) | Percent Control (TRPM6) | Percent Control (TSSK1B) | Percent Control (TSSK3) | Percent Control (TTK) |
| --- | --- | --- | --- | --- | --- | --- | --- | --- | --- | --- |
| CN(C)CCNC(=O)Nc1ccc(N(C)c2ccnc(Nc3ccc(CS(C)(=O)=O)cc3)n2)cc1.Cl [GW830900A] | 39% | 75% | 97% | 16% | 34% | 57% | 100% | 100% | 83% | 68% |
| Cl.c1ccc(Cc2nc3ccc(Nc4ncnc5ccccc45)cc3[nH]2)cc1 [GR269666A] | 100% | 100% | 84% | 100% | 92% | 100% | 97% | 70% | 100% | 51% |
| COc1cccc(-n2ncc3c(N/N=C/c4ccncc4)ncnc32)c1 [GW784752X] | 88% | 100% | 51% | 65% | 73% | 85% | 89% | 100% | 90% | 88% |
| CCn1c(-c2nonc2N)nc2c(C#CC(C)(C)O)nc(OCCNC)cc21.Cl [GSK949675] | 100% | 100% | 100% | 100% | 100% | 100% | 100% | 90% | 14% | 91% |
| CN(C)c1cc2c(Nc3ccc4c(cnn4Cc4ccccc4)c3)ncnc2cn1 [GW282974X] | 93% | 84% | 100% | 65% | 92% | 93% | 92% | 100% | 99% | 87% |
| NS(=O)(=O)c1ccc(N/N=C2\C(=O)Nc3ccc(-c4cnco4)cc32)cc1 [GW276655] | 52% | 66% | 100% | 15% | 39% | 38% | 89% | 100% | 100% | 20% |
| CC(C)COC(=O)c1ccc2c(c1)/C(=C/Nc1ccc(S(N)(=O)=O)cc1)C(=O)N2 [GW416981X] | 100% | 100% | 100% | 23% | 55% | 59% | 100% | 100% | 100% | 6.3% |
| COc1ccc2c(-c3ccnc(Nc4cccc(OC(F)(F)F)c4)n3)cnn2n1 [GW810372X] | 100% | 100% | 100% | 55% | 92% | 91% | 92% | 100% | 86% | 94% |
| CCS(=O)(=O)c1ccc(OC)c(Nc2ncc(-c3cccc(OC)c3)o2)c1 [GW580509X] | 30% | 100% | 100% | 16% | 46% | 67% | 100% | 100% | 100% | 90% |
| Cc1cc(O)cc(C)c1/C=C/c1cncc(C(N)=O)c1 [GW435821X] | 100% | 100% | 67% | 98% | 94% | 100% | 100% | 100% | 100% | 90% |
| O=C1Nc2ccc(C(=O)c3ccco3)cc2C1=Cc1cc(Cl)c(O)c(Cl)c1 [GW406108X] | 79% | 100% | 100% | 33% | 75% | 61% | 95% | 100% | 87% | 30% |
| Cl.O=S1CCN(Cc2ccc(-c3ccc4ncnc(Nc5ccc(OCc6ccccc6)c(F)c5)c4c3)o2)CC1 [GW576924A] | 100% | 100% | 100% | 100% | 100% | 100% | 92% | 90% | 100% | 100% |
| NS(=O)(=O)c1ccc(N/N=C2\C(=O)Nc3ccc(C(=O)NCc4ccncc4)cc32)cc1 [GW300657X] | 100% | 100% | 96% | 7.6% | 21% | 37% | 89% | 100% | 89% | 5.5% |
| CC1=C(C(=O)Nc2ccc3[nH]ncc3c2)C(c2ccc(Cl)c(Cl)c2)CC(=O)N1 (stereo not drawn) [GSK299115A] | 82% | 79% | 100% | 72% | 97% | 68% | 87% | 93% | 77% | 89% |
| COc1ccc2[nH]c3c4[nH]c5ccc(OC)cc5c4c4c(c3c2c1)C(=O)NC4=O [GW296115X] | 29% | 69% | 90% | 40% | 59% | 47% | 79% | 89% | 89% | 50% |
| COc1cccc(-c2c[nH]c3c(N/N=C/c4ccncc4)ncnc23)c1 [GW814408X] | 100% | 100% | 31% | 64% | 100% | 100% | 97% | 98% | 98% | 79% |
| NS(=O)(=O)c1ccc(N/N=C2\C(=O)Nc3ccc(Cl)cc32)cc1 [GW280670X] | 100% | 100% | 100% | 43% | 94% | 89% | 100% | 100% | 100% | 40% |
| COc1ccccc1-c1cc(/C=C2\C(=O)Nc3ncc(Br)cc32)cc(Br)c1O [GW442130X] | 97% | 100% | 100% | 7.2% | 22% | 44% | 100% | 75% | 97% | 97% |
| COc1ccc(COc2ccc(Cc3cnc(N)nc3N)cc2OC)cc1 [GW632580X] | 73% | 77% | 90% | 4.2% | 0.9% | – | 89% | 100% | 83% | 85% |
| NS(=O)(=O)c1ccc(Nc2ncc(-c3ccccc3)o2)cc1 [GW572399X] | 100% | 100% | 100% | 55% | 72% | 78% | 100% | 100% | 100% | 78% |

| SMILES | Percent Control (TNK1) | Percent Control (TNK2) | Percent Control (TNNI3K) | Percent Control (TRKA) | Percent Control (TRKB) | Percent Control (TRKC) | Percent Control (TRPM6) | Percent Control (TSSK1B) | Percent Control (TSSK3) | Percent Control (TTK) |
| --- | --- | --- | --- | --- | --- | --- | --- | --- | --- | --- |
| COc1cc2ncn(-c3cc(O[C@H](C)c4ccccc4Cl)c(C(N)=O)s3)c2cc1OC [GSK237701A] | 82% | 58% | 100% | 31% | 51% | 59% | 89% | 74% | 39% | 82% |
| CC1=C(C(=O)Nc2ccc3[nH]ncc3c2)C(c2ccc3ccccc3c2)CC(=O)N1 (stereo not drawn) [GSK270822A] | 68% | 62% | 100% | 66% | 73% | 63% | 82% | 97% | 43% | 92% |
| NS(=O)(=O)c1ccc(N/N=C2\C(=O)Nc3ccc(C(=O)NCCc4c[nH]cn4)cc32)cc1 [GW300660X] | 100% | 100% | 92% | 20% | 52% | 57% | 100% | 100% | 100% | 11% |
| COc1ccc2cc(-c3c(-c4ccncc4)nc(-c4ccc(S(C)(=O)=O)cc4C)n3C)ccc2c1 [SB-633825] | 57% | 61% | 100% | 73% | 70% | 60% | 71% | 74% | 57% | 91% |
| C[C@@H](Oc1cc(-n2cnc3ccc(OC4CCN(C)CC4)cc32)sc1C(N)=O)c1ccccc1Cl [GSK579289A] | 76% | 86% | 100% | 49% | 82% | 91% | 88% | 71% | 100% | 69% |
| Cl.O=C(O[C@H]1CN[C@H](C#Cc2cc3ncnc(Nc4ccc5c(cnn5Cc5ccccc5)c4)c3s2)C1)N1CCOCC1 [GSK200398A] | 99% | 97% | 55% | 70% | 87% | 95% | 96% | 100% | 93% | 100% |
| COc1cc(C=NNc2ncnc3c2cnn3-c2ccccc2)ccc1O [GW513184X] | 67% | 100% | 84% | 66% | 100% | 99% | 100% | 98% | 100% | 100% |
| CN1CCN(C(=O)c2ccc(NC(=O)Nc3ccc(N(C)c4ccnc(Nc5ccc(CS(C)(=O)=O)cc5)n4)cc3)cc2)CC1.Cl [GW830263A] | 6.7% | 6.5% | 92% | 7.1% | 11% | 2% | 91% | 96% | 75% | 61% |
| CCS(=O)(=O)c1ccc(OC)c(Nc2ncc(-c3cccc(F)c3)o2)c1 [GW621970X] | 38% | 90% | 66% | 11% | 30% | 48% | 88% | 100% | 100% | 100% |
| COc1cc(C)c(N(C)C(=O)CN(C)C)cc1Nc1nc(Nc2cccc(F)c2C(N)=O)c2cc[nH]c2n1 [GSK2219385] | 83% | 100% | 100% | 87% | 100% | 100% | 100% | 100% | 100% | 71% |
| C/C(Nc1ccc(S(N)(=O)=O)cc1)=C1/C(=O)Nc2ccccc21 [GW335962X] | 100% | 100% | 69% | 7.9% | 25% | 42% | 84% | 100% | 75% | 12% |
| COc1cc(N2CCN(C(C)C)CC2)ccc1Nc1nc(Nc2ccc(F)cc2C(=O)NC[C@@H](O)CO)c2cc[nH]c2n1 [GSK1392956A] | 18% | 67% | 100% | 86% | 91% | 89% | 82% | 42% | 83% | 4.9% |
| Nc1ncnc2occ(-c3ccc(NC(=O)Nc4cc(C(F)(F)F)ccc4F)cc3)c12 [GW770249X] | 85% | 100% | 40% | 3% | 1.6% | 0.1% | 100% | 100% | 84% | 61% |
| COC(=O)Nc1nc2ccc(Oc3ccc(NC(=O)Nc4cc(C(F)(F)F)ccc4F)cc3)cc2s1.Cl [GW693917A] | 37% | 95% | 61% | 4.8% | 6.2% | 4.5% | 73% | 92% | 82% | 80% |
| Cl.O=C(Nc1ccc(Oc2ccc3[nH]c(NC(=O)c4ccccc4)nc3c2)cc1)Nc1cc(C(F)(F)F)ccc1F [GW709042A] | 66% | 100% | 55% | 27% | 35% | 29% | 100% | 100% | 100% | 87% |
| O=C(Nc1n[nH]c2nc(-c3ccc(O)cc3)c(Br)cc12)C1CC1 [SB-725317] | 100% | 100% | 100% | 65% | 100% | 100% | 100% | 100% | 100% | 97% |
| CCc1ccc(Oc2nccc(-c3c(-c4ccc(F)cc4)ncn3C3CCNCC3)n2)cc1 [SB-242719] | 80% | 82% | 100% | 86% | 98% | 98% | 100% | 99% | 90% | 80% |
| COc1cc2ncnc(Nc3ccc4c(cnn4Cc4ccccc4)c3)c2cc1OC.Cl [GW282449A] | 100% | 77% | 100% | 100% | 100% | 100% | 87% | 100% | 100% | 96% |
| Cl.O=C(Nc1ccc(Oc2ccc3[nH]c(NC(=O)c4ccco4)nc3c2)cc1)Nc1cc(C(F)(F)F)ccc1F [GW683134A] | 36% | 100% | 53% | 5% | 6% | 3% | 100% | 100% | 100% | 85% |
| COc1cc(/C=N/Nc2ncnc3[nH]ncc23)ccc1O [GW578748X] | 100% | 100% | 100% | 42% | 70% | 88% | 95% | 100% | 100% | 68% |
